Screening results deposited in PubChem by National Center for Advancing Translational Sciences (NCATS).
3T3 cytotox: Cytotoxic Profiling in NIH 3T3 Cell Line of Diverse Libraries Using Quantitative High-Throughput Screening; NIH 3T3 viability, CellTiter-Glo ATP luminescence, 48-72 h; 94,000 compounds, 4.3% hits; AID 1345082, 2018; Potency, µM (series often up to 96.7 µM), for inactives: at the highest dose activity change, negative = cytotoxicity, usual class: inhibitors; note: nearly all actives have a fitted effect of over 55% in size
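Cytotoxicity is measured as loss of cellular ATP: NIH 3T3 cells (400/well) are exposed to compound for 48 or 72 hr at 37 °C, then CellTiter-Glo luminescence is imaged after 10 min at room temperature.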
hNpr1 antagonist: Natriuretic polypeptide receptor (hNpr1) antagonism - Primary qHTS. Potency, µM (doses to about 46.3 µM), for inactives: top-dose activity change, negative = inhibition, actives largely listed as inhibitors. HEK293 hNpr1 GloSensor cGMP, ANP-stimulated luminescence. 76,000 compounds, 1.6% hits. AID 1347048, 2019; calls by dose curve; note: nearly all actives have a fitted effect of over 60% in size
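Compound pre-incubated 30 min at room temperature on GloSensor-loaded HEK293 cells stably carrying hNpr1 and the pGS-40F cGMP biosensor. Stimulation uses hNppA at 0.1 nM final; luminescence is taken at baseline and 20 min post-agonist.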
Luciferase inh: Firefly luciferase inhibition profiling of diverse chemical library using quantitative high-throughput screening. Luciferin 4-monooxygenase (Photinus pyralis), P08659. purified P. pyralis luciferase, luminescence, biochemical. Potency, µM (series often up to 115 µM), hits mostly inhibitors. 76,000 compounds, 2.5% hits. AID 1347043, 2019; note: nearly all actives have a fitted effect of over 65% in size
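Luminescence read by CCD imager after adding enzyme (10nM final) to wells holding compound, titrated in qHTS. Substrates 10uM each D-luciferin and ATP; buffer 50mM Tris acetate pH 7.5, 10mM Mg acetate, Tween-20, BSA.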
GPT2 inhibitor: Primary qHTS assay for inhibitors of Glutamate pyruvate transaminase 2 (GPT2). Alanine aminotransferase 2 (Homo sapiens), Q8TD30. Recombinant GPT2, coupled pyruvate oxidase/HRP Amplex Red fluorescence. Potency, µM (titrated, usually from 57.7 µM), inactives show top-dose activity change, negative = inhibition, actives largely listed as inhibitors. 100,000 compounds, 0.25% hits. AID 1671188, 2021; note: nearly all actives have a fitted effect of over 60% in size
Target sequence (Q8TD30 whole entry, looked up): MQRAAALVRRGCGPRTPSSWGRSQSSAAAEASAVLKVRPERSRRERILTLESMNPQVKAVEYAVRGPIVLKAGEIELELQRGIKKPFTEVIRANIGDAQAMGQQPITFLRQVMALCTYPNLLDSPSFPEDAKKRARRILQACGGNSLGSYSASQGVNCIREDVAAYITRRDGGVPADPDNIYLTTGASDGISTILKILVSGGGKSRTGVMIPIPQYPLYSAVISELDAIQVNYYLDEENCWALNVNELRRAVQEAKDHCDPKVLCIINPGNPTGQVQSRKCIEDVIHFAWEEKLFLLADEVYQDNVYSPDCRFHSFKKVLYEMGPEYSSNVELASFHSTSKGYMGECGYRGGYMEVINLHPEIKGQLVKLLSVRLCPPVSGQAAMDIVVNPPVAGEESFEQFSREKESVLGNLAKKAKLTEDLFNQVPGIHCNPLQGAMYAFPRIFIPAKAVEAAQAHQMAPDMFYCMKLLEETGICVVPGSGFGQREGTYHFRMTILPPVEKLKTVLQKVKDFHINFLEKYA
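Inhibition is scored from Amplex Red fluorescence generated when pyruvate oxidase and HRP act on pyruvate released by GPT2. Reactions contain 10ng/uL enzyme, 250uM a-KG and 2mM L-alanine and run 30 min at room temperature.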
HEK cytotox: Cytotoxic Profiling in HEK 293 Cell Line of Diverse Libraries Using Quantitative High-Throughput Screening; AID 1345083, 2018; Potency, µM (series often up to 115 µM), for the others: at the highest dose activity change, negative = cytotoxicity, most hits filed as inhibitors; HEK 293 viability, ATP luminescence (CellTiter-Glo), 48-72 h; 94,000 compounds, 6.6% hits; note: nearly all actives have a fitted effect of over 60% in size
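qHTS cytotoxicity; HEK 293, 250 cells/well; compound pinned; 48 or 72 hr, 37 degree Celsius, 5% CO2, 95% humidity; CellTiter-Glo, 10 min RT; luminescence (ATP).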
Active calls of the source: *; i = inactive; ? = inconclusive; . = no result given; ! = repeats disagree; [ ] = another dose, or the depositor's remark. Sampled rows, rich in hits. Any-hit rate of the full collection: about 10%. Unless noted, calls come from the whole dose curve; as a rule, active = well fitted curve in the direction sought with a large enough effect; inconclusive = small, poorly fitted or top-dose-only effect, or another doubt; inactive = no such curve, though single readings can be large; an effect the other way counts as inactive or inconclusive. % is set by controls: 0 for no effect and ±100 for the full control effect; potency is the fitted concentration of half-maximal effect.

SMILES | 3T3 cytotox | hNpr1 antagonist | Luciferase inh | GPT2 inhibitor | HEK cytotox
O=C(Nc1nc2c(s1)CCCC2)C1CC(=O)N(c2n[nH]c3ccccc23)C1 (stereo not given) | -23.8% | -17.3% | i | i | ?
CN(c1ccccc1)c1cc(=O)c2ccnc(Nc3cccnc3)c2o1 | 10µM* | ? | i | ? | ?
O=C1N(c2ccccc2)c2ccccc2C12CCN(Cc1cccc3ccccc13)C2 (stereo not given) | ? | . | . | i | ?
Cc1nn(-c2ccc(C(C)(C)C)cc2)c(C)c1[C@@H]1C=C[C@@H](NC(=O)Nc2ccccc2)C1 | ? | -21.2%[70.6 µM] | i | -3.0%[88.5 µM] | ?
Cc1ccc(Nc2ccnc(N3CCCN(C(=O)NC4CCCC4)C3)n2)cc1 | 25.1µM* | . | . | i | 15.8µM*
O=C(CCc1ccnc(N2CCCC2)c1)N1CCN(c2cccc(Cl)c2)CC1 | ? | -14.9% | i | i | 31.6µM*
O=c1c2nc(-c3cccc(O)c3)ccc2ncn1-c1ccccc1 | 8.91µM* | 3.2%[70.6 µM] | 70.8µM* | -25.1%[88.5 µM] | ?
O=C(c1nnc(CN2CCOCC2)n1-c1ccccc1)N1CCC[C@@H]1C(c1ccccc1)c1ccccc1 | ? | -2.1% | i | 3.0% | ?
CN(c1ccccc1)c1cc(=O)c2ccnc(NCCc3ccccn3)c2o1 | 25.1µM* | 0.8%[70.6 µM] | i | 4.5%[88.5 µM] | ?
COc1ccccc1N1CCN(C(=O)C(C)[C@@H]2CCc3c(C)cc(OCCN4CCOCC4)c(C)c3C2)CC1 (stereo not given in full) | ? | ? | i | i | 22.4µM*
CC(C)n1c(C2CCN(C(=O)C3CCCO3)CC2)nn(C)c1=O (stereo not given) | -6.7% | . | . | i | i
CC(C)(C)C(=O)CN1C(=O)[C@H](NC(=O)Nc2cccc(C(=O)O)c2)CN(C2CCCCC2)c2ccccc21 | . | . | . | 4.3% | .
CN(C)c1ccc(-n2c(=O)c(C(=O)NCC(F)(F)F)nc3cccnc32)cc1 | -16.9% | . | . | i | i
CCC1Oc2ccc(NC(=O)Cc3ccccc3)cc2CN(Cc2cccc(OC)c2)C1=O (stereo not given) | ? | -14.9% | i | i | ?
O=C(NC1CCCCC1)C1CCc2nnc(C3CCN([S+](=O)([O-])c4ccccc4Cl)CC3)n21 (stereo not given) | -19.1% | . | . | i | -1.2%
CC(C)(C)CN1CCC2(CC1)Cc1ccccc1CNC2=O | i | . | . | i | -6.2%
CN1CC2(CCCN(CC3CC3)C2)c2cc(C(=O)NCCOc3ccccc3)ccc21 (stereo not given) | 79.4µM* | -2.1%[70.6 µM] | i | -1.7%[88.5 µM] | 100µM*
Cc1nc(N2CCC(NC(=O)c3ccc(F)cc3)CC2)cc(C(F)(F)F)n1 | -18.9% | -25.1% | i | -1.5% | ?
CC(C)C[C@@H]1N[C@H](C(=O)NCc2ccccc2)Cc2cn(Cc3cccnc3)c3cccc1c23 | ? | -21.0% | i | -10.2% | 25.1µM*
CN1Cc2ccc(C(=O)Nc3ccc4cn[nH]c4c3)cc2OCC1=O | ? | -1.8%[70.6 µM] | 31.6µM* | 4.1%[88.5 µM] | -23.3%[172 µM]
CC(O)/C=C/C1(O)C(C)C(O)C(O[C@@H]2O[C@H](CO)[C@@H](O)[C@H](O)[C@H]2O)CC1(C)C (stereo not given in full) | . | . | . | i | .
O=C(Nc1ccccc1)c1nc2c(o1)CCN(Cc1ccc(F)c(Cl)c1)CC2 | ? | 3.98µM* | 8.91µM* | -2.4%[88.5 µM] | ?
O=C(C1CC1)N1CCC(Cc2nc(C3CCOCC3)no2)CC1 | -7.4% | 5.6% | i | i | 7.5%
CCOCC(=O)N1CCC2(CC1)CC(CO)N(C(=O)c1ccccc1)C2 (stereo not given) | 3.6% | . | . | 2.1% | i
O=C(Nc1cccc(C(F)(F)F)c1)c1cnc2c(c1)N(C(=O)Cc1cccc(C(F)(F)F)c1)CCC2 | ? | -23.7% | i | ? | 25.1µM*
SMILES | 3T3 cytotox | hNpr1 antagonist | Luciferase inh | GPT2 inhibitor | HEK cytotox
COc1ccc(-c2ccccc2C(=O)N2CCC(NC(=O)C(C)(C)C)CC2)nn1 | -13.6% | . | . | . | i
Cc1ccccc1-c1[nH]nc2ncc(-c3ccnn3C)nc12 | ? | 4.1%[70.6 µM] | i | -9.4%[88.5 µM] | -14.8%[230 µM]
Cc1oc(C(O)c2ccccc2)nc1C(=O)NCc1ccco1 (stereo not given) | ? | -9.3%[70.6 µM] | i | -14.0%[88.5 µM] | ?
CCNC(=O)N1CC(Oc2ccc(-c3nc(C)no3)cc2)C1 | -25.0% | -18.4% | i | i | ?
Cc1ccnc(NC(=O)C2CC(=O)N(c3n[nH]c4cccc(F)c34)C2)c1 (stereo not given) | ? | -5.7% | i | -17.1% | 28.2µM*
CCN1C(=O)C2CC3(CCN(C(=O)Nc4ccc5c(c4)OCCO5)CC3)CN2C1=O (stereo not given) | -1.6% | 0.3% | 35.5µM* | -2.0% | -16.1%
O=C(NCC1CCCCCC1)c1nc2cccnc2n(CCc2ccccc2)c1=O | 35.5µM* | . | . | i | ?
CCOC(=O)C1(Cc2ccc(F)cc2F)CCCN(S(=O)(=O)c2c(C)noc2C)C1 (stereo not given) | ? | 5.4% | i | i | 39.8µM*
CC(C)CN1CCC[C@H]1c1nc(-c2ccnc(N3CCOCC3)c2)no1 | ? | -6.4%[70.6 µM] | i | 2.1%[88.5 µM] | 89.1µM*
O=C(NCC1CC1)C1CCN(C(=O)c2ccc(-c3cncnc3)cc2)CC1 | -27.5% | . | . | 2.8% | -14.6%
CCC1Oc2ccc(NS(=O)(=O)c3ccccc3)cc2CN(Cc2ccc(F)cc2)C1=O (stereo not given) | ? | -5.5% | i | i | 35.5µM*
O=C(c1ccc(-c2ncc3cnc(C4=CCOCC4)cn23)cc1)N1CCc2ccccc2C1 | ? | -24.8%[70.6 µM] | i | -7.0%[88.5 µM] | 79.4µM*
COc1ccccc1CN(Cc1ccccc1C)C(=O)[C@H]1CCC[C@H](O)C1 | -19.6% | 2.4% | i | -23.2% | 22.4µM*
Cc1ccc(CN2CCc3nc(C(=O)Nc4cccnc4)oc3CC2)cc1 | ? | ? | ? | 2.4%[88.5 µM] | ?
CCCN(C)c1nccnc1OC1CCN(C(=O)c2ccc(OC)nc2OC)C1 (stereo not given) | -8.0% | -21.4% | 22.4µM* | 1.3% | ?
CC(=O)Nc1ccc(C(=O)NC2CCN(c3cc(-c4ccc(Cl)cc4)[nH]n3)CC2)cc1 | 22.4µM* | -25.3% | i | -3.9% | 31.6µM*
